Screening results deposited in PubChem by several laboratories.
Bfl-1 A1 inh – inhibitors of the anti-apoptotic protein A1, read as caspase activation; MEF A1-2A-BIM cells, Caspase-Glo 3/7 luminescence, 3 h; percent of clofoctol response, vehicle zero; caspase activation, % (no concentration beside the values); actives 0.066% (n = 330,000); AID 2462;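 active means over half of replicate activation scores above 10%, or exactly half above 10 with the replicate mean above 10; inconclusive means replicate mean below 10 yet half the replicates above 10; inactive means over half of replicates below 10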
dFosB activator – activators of mouse delta FosB homodimer; activation, % at 25 µM; purified delta FosB, TAMRA-CDK5 oligo fluorescence polarization; percent of positive-control signal above neutral wells; actives 0.99% (n = 340,000); AID 493131;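 active means mean activation above about 17%, with every replicate also reaching it, limit read from the data, passing the limit was not always enough; inconclusive means only one of the two conditions met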
Target sequence (P13346 whole entry, looked up): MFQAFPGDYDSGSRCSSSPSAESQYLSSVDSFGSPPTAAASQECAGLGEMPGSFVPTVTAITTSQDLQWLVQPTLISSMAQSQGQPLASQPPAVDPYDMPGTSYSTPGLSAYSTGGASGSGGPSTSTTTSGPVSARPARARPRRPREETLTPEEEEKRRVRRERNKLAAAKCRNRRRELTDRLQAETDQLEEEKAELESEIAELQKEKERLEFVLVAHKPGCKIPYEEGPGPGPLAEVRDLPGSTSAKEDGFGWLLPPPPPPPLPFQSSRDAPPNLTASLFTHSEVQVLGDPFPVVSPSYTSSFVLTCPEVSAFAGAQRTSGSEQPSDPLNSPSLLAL
Beta2AR agonist – activates human beta-2 adrenergic receptor causing internalization; P07550; Am2.2-beta2AR cells, FAP receptor internalization, flow cytometry; response, % (test concentration not listed); actives 0.43% (n = 340,000);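 active means response above a set limit, near 3 SD of response in nonfluorescent compounds, cut at about 42% in these data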
Dyrk1A ADPGlo – blocks rat Dyrk1A kinase activity. Q63470. ADP-Glo luminescence, NFATc1 peptide. inhibition, % at 12.5 µM. actives 0.43% (n = 310,000); in the data active means inhibition above about 50%;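 further: plate controls were vehicle with enzyme for no effect and no enzyme for full effect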
B2AR ag CP1 – human beta-2 adrenergic receptor agonism, cherry pick; shares compounds with Beta2AR agonist; Am2.2-beta2AR cells, FAP surface receptor, flow cytometry; active compounds read low; percent response (surface receptor), % at 10 µM; actives 25% (n = 1,100);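 active means surface receptor percent response at or below 58%, roughly 3 SD from nonfluorescent compounds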
FAP fluor counter – flagged in Am2.2 fluorescence counterscreen for beta-2AR agonists | shares compounds with Beta2AR agonist | Am2.2 cells, FAP fluorogen flow cytometry; active compounds read low | calls only at 10 µM | 1,100 tested, under 10 active;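 active means percent response below a set limit in fluorescence channel 1 and below 50% in channel 8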
* hit, by the source's call; i = inactive; ? = inconclusive; . = not tested or not shown; + = active, no number. Most compounds without a hit are left out; they make up all but 1.6% or so of the library.

SMILES | Bfl-1 A1 inh | dFosB activator | Beta2AR agonist | Dyrk1A ADPGlo | B2AR ag CP1 | FAP fluor counter
Cc1nc2ccc(-c3nc4cc(N)ccc4o3)cc2[nH]1 | -7 | -9 | 43* | 8 | 118 | i
CCN(Cc1ccccc1)S(=O)(=O)c1cc(C(=O)NC(C)C2CC3CCC2C3)ccc1OC (stereo not drawn) | 0 | -9 | 49* | -10 | 52* | i
Cc1ccc(NC(=O)CCCn2c(=O)[nH]c3ccsc3c2=O)cc1 | 0 | -5 | -4 | -4 | . | .
Nc1c2c(nc3ccc(Br)cc13)N(c1ccccc1)CC2 | 0 | -31 | -2 | 0 | . | .
Cc1nc([N+](=O)[O-])c(Br)n1CC(=O)c1ccc2ccccc2c1 | 1 | -5 | 43* | 5 | 78 | i
O=C(NNC(=O)c1cccc2ccccc12)c1ccc(Br)cc1 | . | 7 | 1 | . | . | .
O=C(CCCCCn1c(=O)[nH]c2ccsc2c1=O)NCc1cccs1 | 1 | 2 | 4 | -1 | . | .
O=C(CN(c1cccc(Cl)c1)S(=O)(=O)c1ccc(Cl)cc1)NCc1ccccn1 | -1 | -11 | 3 | 2 | . | .
CC(=O)c1cccc(S(=O)(=O)N2CCCC(c3nc(-c4ccc(C)o4)no3)C2)c1 (stereo not drawn) | -1 | -4 | 54* | 6 | 80 | i
CCC(C)(C)c1ccc(OCCCC[n+]2cccc(C)c2C)c(C(C)(C)CC)c1 | 0 | 13 | 56* | 7 | 88 | i
O=C(COC(=O)Cc1ccccc1F)NNC(=O)c1ccc([N+](=O)[O-])cc1 | 0 | 4 | 0 | 15 | . | .
COC(=O)C1=C(C(=O)OC)C(c2ccccc2O)c2sc(=O)[nH]c2S1 (stereo not drawn) | -1 | -13 | 100* | 28 | 93 | i
O=C(CCCCCn1c(=O)[nH]c2ccsc2c1=O)NCc1ccc(F)cc1 | 0 | -8 | 109* | -3 | 1.5* | i
O=C(CSc1nc2ccccc2c(=O)n1-c1ccccc1)NCc1ccco1 | -1 | -4 | -7 | 2 | . | .
COc1ccc(-n2ccnc(SCC(=O)NC3CCCCC3)c2=O)cc1 | -1 | -7 | 93* | . | 103 | i
CN(C)c1ccc(-c2noc(C3CCN(S(=O)(=O)c4cccc(Cl)c4)CC3)n2)cc1 | 0 | -14 | 65* | 7 | 39* | i
Cc1cc(C(=O)NC2Cc3ccccc3C2)c(C)o1 | 1 | 1 | -3 | . | . | .
CCOC(=O)CSc1nc2ccc(NC(=O)CSc3nnnn3Cc3ccccc3)cc2s1 | 0 | -8 | 54* | . | 100 | i
CCc1ccc(CNC(=O)c2ccc(NC(=O)C3=CSCCO3)cc2)cc1 | 2 | 23* | 102* | -1 | 27* | i
O=C(CCn1c(=O)oc2ccc(Cl)cc21)NCCCN1CCOCC1 | 0 | -3 | 50* | 1 | 99 | i
O=C(C1CCCCCC1)N1CC[C@@H](N2CCC(O)CC2)[C@H](O)C1 | 0 | -4 | 3 | 4 | . | .
CC1(c2ccccc2)NC(=O)N(CC(=O)N(c2ccccc2)C2CCS(=O)(=O)C2)C1=O (stereo not drawn) | 0 | -4 | 0 | -3 | . | .
CC1(C(=O)OCC(=O)Nc2cccc(S(=O)(=O)NC3=NCCCCC3)c2)CC1(Cl)Cl (stereo not drawn) | 0 | -10 | -3 | 0 | . | .
COc1ccc(C(C)=O)cc1CC(=O)N(Cc1ccccc1)c1ccccc1 | 0 | -7 | 45* | 7 | 58 | i
COc1ccc(-n2c(Cc3cc(=O)[nH]c(=O)[nH]3)nnc2SCC(=O)NC2CCCC2)cc1 | 0 | -7 | 52* | 8 | 88 | i
SMILES | Bfl-1 A1 inh | dFosB activator | Beta2AR agonist | Dyrk1A ADPGlo | B2AR ag CP1 | FAP fluor counter
COc1cc(C=O)c(Br)cc1OCc1ccc(C)cc1 | -1 | -4 | 8 | . | . | .
CC1=NN(C(=O)CCc2ccccc2)C(O)(c2ccncc2)C1 (stereo not drawn) | -2 | 3 | 8 | . | . | .
Cn1c(=O)n(C)c2cc([N+](=O)[O-])c(N3CCN(S(=O)(=O)c4ccc(C(C)(C)C)cc4)CC3)cc21 | -1 | 0 | 48* | 1 | 107 | i
CCOC(=O)C1(Cc2cccc(OC)c2)CCCN(C(=O)c2cc(C)on2)C1 (stereo not drawn) | 1 | -5 | 0 | -10 | . | .
CN(C)CCNc1ncnc2c1sc1nc(N3CCCC3)c3c(c12)CC(C)(C)OC3 | -1 | ? | 72* | -7 | 35* | i
O=C(NNC(=S)Nc1ccccc1)c1cccc(Br)c1 | -1 | 3 | -10 | 5 | . | .
CC1(C)Cc2c(c(-c3ccco3)nc3sc4c(NCC5CCCO5)ncnc4c23)CO1 (stereo not drawn) | 0 | -15 | 83* | -4 | 10* | i
COC(=O)Nc1ccc(S(=O)(=O)N2CCCc3cccc(O)c32)cc1 | 1 | -6 | 52* | 3 | 82 | i
Cc1ccc(OCc2cc(C(=O)NCc3ccc(OC(F)(F)F)cc3)no2)cn1 | 0 | -12 | 52* | . | 40* | i
COc1cc(OC)c(/C=N/NC(N)=S)cc1Br | 0 | 14 | -6 | 1 | . | .
CCOC(=O)N1CCN(c2ncnc3c2[nH]c2ccc(OC)cc23)CC1 | 0 | -6 | 90* | 49 | 124 | i
S=C(NCc1cccnc1)Nc1ccc(Oc2ccc(Cl)cc2)cc1 | 0 | -10 | -12 | . | . | .
COc1cc(/C=N/N=C(/N)c2nonc2N)cc(Br)c1OCc1cccc(C)c1 | 0 | -8 | 6 | 0 | . | .
CC(C)CN(C(=O)c1ccc2c(c1)OCCO2)c1c(N)n(Cc2ccccc2)c(=O)[nH]c1=O | 0 | -6 | 66* | -5 | 107 | i
Cc1ccc(NC(=O)C2CCCN(S(=O)(=O)c3ccc4[nH]c(=O)ccc4c3)C2)cc1C (stereo not drawn) | -1 | 2 | 0 | 7 | . | .
Cn1c(N2CCN(c3ccccn3)CC2)nc2c1c(=O)n(Cc1ccc(Cl)cc1)c(=O)n2C | 1 | -12 | 127* | 0 | 23* | i
COc1ccccc1-c1cc(C(=O)NC(C)C)no1 | 1 | -16 | -5 | 4 | . | .
COc1ccc(CCn2c(=O)[nH]c3cc(C(=O)NCCN4CCOCC4)ccc3c2=O)cc1OC | 0 | -1 | 69* | -2 | . | i
O=C(CSc1ccc(-c2ccccn2)nn1)Nc1cccc(F)c1 | -1 | -17 | -3 | 5 | . | .
COc1ccc(CN2CCC(Oc3ccc(C(=O)N4CCCCC4)cc3)CC2)cc1C | 0 | -6 | 33 | 1 | 85 | i
NS(=O)(=O)c1ccc(OC(=O)CNC(=O)OCc2ccccc2)cc1 | 0 | 1 | -3 | 11 | . | .
CCN(CCO)c1ncnc2c1sc1nc(CC(C)C)c3c(c12)CC(C)(C)OC3 | 0 | -14 | 23 | -1 | 25* | i
